In PubChem BioAssay (Tox21):
Inconclusive results are not listed. Some compounds were tested as several samples or in several runs, with calls that do not always agree. Activity calls are given as the source filed them. Unless noted, calls come from the whole dose curve.

How the values were obtained:
[1] = Nuclear factor erythroid 2-related factor 2/antioxidant responsive element (Nrf2/ARE) small molecule agonists: qHTS cell viability counter screen in human keratinocytes (AID 1919968; active = well fitted curve in the direction sought with a large enough effect in the repeat runs; an effect the other way counts as inactive or inconclusive; note: nearly all actives have a fitted effect of over 55% in size)
How it was run: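 After a 5 h attachment period, ARE-reporter keratinocytes were dosed with compounds in DMSO and then cultured 23 h at 37 C. Cell viability came from CellTiter-Fluor signal read after a further 1 h.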

[2] = Nuclear factor erythroid 2-related factor 2/antioxidant responsive element (Nrf2/ARE) small molecule agonists: luciferase reporter gene qHTS assay in human keratinocytes (AID 1919969); note: nearly all actives have a fitted effect of over 35% in size; note: potency is the fitted concentration of half-maximal effect
[3] = target: Gonadotropin-releasing hormone receptor (Homo sapiens) (UniProt P30968); experiment: Human gonadotropin-releasing hormone receptor (GnRHR) small molecule agonists, calcium flux assay in GnRHR-HEK293 cells (AID 1920063); note: nearly all actives have a fitted effect of over 35% in size
How it was run: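 We seeded human GnRHR-expressing HEK293 cells for 18 hours, loaded them with calcium dye for an hour at 37 C, added test compounds, and recorded fluorescence intensity kinetically for three minutes.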

[4] = target: KiSS-1 receptor (Homo sapiens) (UniProt Q969F8); experiment: Human kisspeptin (KISS1R) small molecule agonists, calcium flux assay in KISS1R-HEK293 cells (AID 1920064; active = well fitted curve in the direction sought with a large enough effect in the repeat runs; an effect the other way counts as inactive or inconclusive)
How it was run: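 Kinetic calcium assay, 1 s sampling over 3 min at Ex/Em 480/540, in HEK293 cells engineered with human KISS1R; compounds delivered in DMSO after 1 h dye loading.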

[5] = G protein-coupled receptor (GPCR) small molecule agonists, calcium flux assay: HEK293 wild type cell line counter screen (AID 1920065)
How it was run: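 Calcium-sensitive dye, loaded 1 h at 37 C into cells cultured 18 h, reports compound-evoked calcium release as fluorescence (Ex/Em 480/540), measured over 3 min. Agonist mode; 15-point titrations, triplicate.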

[6] = p53 small molecule agonists, cell-based qHTS assay with human liver microsomes (AID 1963577);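 note: p53 response element beta-lactamase reporter cells with liver microsomes plus NADPH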
How it was run: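 p53RE-bla cells; 5 h settle, 37 C/5% CO2; cpd + HLM 0.5 mg/mL + NADPH 0.5 mg/mL (final); 16 h 37 C; LiveBLAzer 2 h RT dark; fluorescence readout.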

[7] = p53 small molecule agonists, cell-based qHTS assay with rat liver microsomes (AID 1963578)
How it was run: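 Rat liver microsome activation: microsomes 0.5 mg/mL, NADPH 0.5 mg/mL final; p53RE-bla cells, 16 h 37 C; LiveBLAzer readout, 2 h RT dark.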

[8] = p53 small molecule agonists, cell-based qHTS assay with human liver microsomes: qHTS cell viability counter screen (AID 1963579); note: nearly all actives have a fitted effect of over 45% in size
How it was run: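 Luminescent CellTiter-Glo read-out, 30 min at room temperature, gauged cytotoxicity in p53RE-bla cells exposed 16 h at 37 C to DMSO-dissolved compounds with metabolic activation by human liver microsomes and NADPH, each 0.5 mg/mL final.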

[9] = p53 small molecule agonists, cell-based qHTS assay with rat liver microsomes: qHTS cell viability counter screen (AID 1963580); note: nearly all actives have a fitted effect of over 45% in size
How it was run: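 p53RE-bla HCT-116 cells (4,000/well) rested 5 h at 37 C, then given Tox21 compounds in DMSO with rat liver microsomes (0.5 mg/mL final) plus NADPH (0.5 mg/mL final) for 16 h at 37 C. Viability read by CellTiter-Glo luminescence after 30 min at room temperature.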

[10] = p53 small molecule agonists, cell-based qHTS assay: qHTS cell viability counter screen (AID 1963581); note: nearly all actives have a fitted effect of over 45% in size
How it was run: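 Following 5 h attachment, HCT-116 p53RE-bla cells took up compound for 16 h at 37 C; the reporter was read with B/G FRET substrate (2 h RT), and viability then via CellTiter-Glo ATP luminescence.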

[11] = p53 small molecule agonists, cell-based qHTS assay (AID 1963582; active = well fitted activation curve with a large enough effect in the signal ratio in the repeat runs, not every such curve was filed as active; the % refers to the signal ratio)
How it was run: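 In this cell-based concentration-response screen, a p53 response element drives beta-lactamase; cells received DMSO-borne compounds after 5 h culture and were incubated a further 16 h before FRET substrate development.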

[12] = target: 5-hydroxytryptamine receptor 2A (Homo sapiens) (UniProt P28223); experiment: 5-hydroxytryptamine receptor 2A (HTR2A) small molecule antagonists, cell-based qHTS assay (AID 1963586); note: nearly all actives have a fitted effect of over 45% in size
How it was run: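 Antagonist-mode intracellular calcium assay: DOI (4 nM) added after 5 min compound pre-incubation at room temperature to dye-loaded HTR2A-CHO cells. Fluorescence followed for 3 min, sampled every second.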

[13] = target: 5-hydroxytryptamine receptor 2A (Homo sapiens) (UniProt P28223); experiment: 5-hydroxytryptamine receptor 2A (HTR2A) small molecule agonists, cell-based qHTS assay (AID 1963587); note: nearly all actives have a fitted effect of over 30% in size
How it was run: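 HTR2A-CHO cells, plated 18 h at 37 C/5% CO2, dye-loaded 1 h at 37 C; compounds in DMSO added by pin tool (agonist mode). Intracellular calcium flux read as kinetic fluorescence on FDSS over 2 min at 1 s intervals.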

[14] = target: Muscarinic acetylcholine receptor M1 (Homo sapiens) (UniProt P11229); experiment: Cholinergic receptor muscarinic 1 (CHRM1) small molecule antagonists, cell-based qHTS assay (AID 1963588); note: nearly all actives have a fitted effect of over 40% in size
How it was run: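 CHRM1-CHO calcium-flux assay, antagonist mode. Cells were seeded 18 h, dye-loaded 1 h at 37 C and given compound for 5 min at RT, then acetylcholine was added at 50nM. FDSS fluorescence was read 3 min; 15 concentrations, three runs.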

[15] = target: Muscarinic acetylcholine receptor M1 (Homo sapiens) (UniProt P11229); experiment: Cholinergic receptor muscarinic 1 (CHRM1) small molecule agonists, cell-based qHTS assay (AID 1963589); note: nearly all actives have a fitted effect of over 35% in size
How it was run: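 Measures agonist-induced intracellular calcium rise. Stable human CHRM1 CHO line, 1 h dye load at 37 C, compounds from DMSO, kinetic fluorescence read.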

[16] = cAMP Responsive Elements (CRE) small molecule agonists, cell-based qHTS assay (AID 1963590)
How it was run: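 A CRE-responsive beta-lactamase reporter in HEK 293T cells was used. Treatment ran 3 h at 37 C; detection used LiveBLAzer B/G FRET substrate for 2 h at room temperature.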

[17] = cAMP Responsive Elements (CRE) small molecule antagonists, cell-based qHTS assay (AID 1963591; active = well fitted inhibition curve with a large enough effect in the signal ratio in the repeat runs, not every such curve was filed as active; the % refers to the signal ratio)
How it was run: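 HEK293T cells carrying a CRE-driven beta-lactamase reporter receive compound and NKH477 (0.25 uM final) for 3 h. Fluorescence from LiveBLAzer B/G FRET substrate is read after 2 h at room temperature.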

[18] = target: Beta-2 adrenergic receptor (Homo sapiens) (UniProt P07550); experiment: Adrenergic beta2 receptor (ADRB2) small molecule antagonists, cell-based qHTS assay (AID 1963592); note: series mostly up to about 92 µM; nearly all actives have a fitted effect of over 50% in size
How it was run: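 Cells (CHO, stable ADRB2 overexpression) incubated 18-20hr at 37C; compounds added from DMSO; agonist mix (1nM isoproterenol, 100uM IBMX, 25uM Ro-20-1724) added; 0.5hr RT; d2-cAMP and anti-cAMP-cryptate added; 1hr RT; 665/615 nm read.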

[19] = target: D(2) dopamine receptor (Homo sapiens) (UniProt P14416); experiment: Dopamine D2 receptor (DRD2) small molecule agonists, cell-based qHTS assay (AID 1963594); note: nearly all actives have a fitted effect of over 35% in size
How it was run: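 HEK293 cells stably expressing DRD2 were cultured 24 h at 37 C, then given Ro20-1724 (0.1 mM final) and compounds for 10 min at room temperature. NKH477 (200nM) was then added for 30 min. cAMP was read by HTRF.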

[20] = target: D(2) dopamine receptor (Homo sapiens) (UniProt P14416); experiment: Dopamine D2 receptor (DRD2) small molecule antagonists, cell-based qHTS assay (AID 1963595; active = well fitted inhibition curve with a large enough effect in the signal ratio in the repeat runs, with a control signal flat; the % refers to the signal ratio)
How it was run: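 Antagonist mode in DRD2-HEK293 cells: after compound addition with 0.1 mM Ro20-1724, cells received quinpirole (12 nM) and NKH477 (200 nM) for 30 min at room temperature; HTRF cAMP read after 1 h detection.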
% is set by controls: 0 for no effect and ±100 for the full control effect.

Chain of Muscarinic acetylcholine receptor M1 (Homo sapiens) (P11229 whole entry, looked up): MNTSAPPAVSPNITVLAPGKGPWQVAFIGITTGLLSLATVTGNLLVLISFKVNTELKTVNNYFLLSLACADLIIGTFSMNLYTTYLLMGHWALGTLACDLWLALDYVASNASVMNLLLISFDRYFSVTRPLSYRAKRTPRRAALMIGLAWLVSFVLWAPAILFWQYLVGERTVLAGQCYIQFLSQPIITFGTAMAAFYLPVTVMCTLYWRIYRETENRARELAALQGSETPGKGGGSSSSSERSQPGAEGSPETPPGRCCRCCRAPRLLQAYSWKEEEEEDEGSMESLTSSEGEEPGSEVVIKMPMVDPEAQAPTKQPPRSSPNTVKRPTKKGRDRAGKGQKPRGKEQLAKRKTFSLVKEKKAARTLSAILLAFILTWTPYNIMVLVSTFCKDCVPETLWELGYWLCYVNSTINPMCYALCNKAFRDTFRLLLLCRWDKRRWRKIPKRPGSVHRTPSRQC
Chain of Beta-2 adrenergic receptor (Homo sapiens) (P07550 whole entry, looked up): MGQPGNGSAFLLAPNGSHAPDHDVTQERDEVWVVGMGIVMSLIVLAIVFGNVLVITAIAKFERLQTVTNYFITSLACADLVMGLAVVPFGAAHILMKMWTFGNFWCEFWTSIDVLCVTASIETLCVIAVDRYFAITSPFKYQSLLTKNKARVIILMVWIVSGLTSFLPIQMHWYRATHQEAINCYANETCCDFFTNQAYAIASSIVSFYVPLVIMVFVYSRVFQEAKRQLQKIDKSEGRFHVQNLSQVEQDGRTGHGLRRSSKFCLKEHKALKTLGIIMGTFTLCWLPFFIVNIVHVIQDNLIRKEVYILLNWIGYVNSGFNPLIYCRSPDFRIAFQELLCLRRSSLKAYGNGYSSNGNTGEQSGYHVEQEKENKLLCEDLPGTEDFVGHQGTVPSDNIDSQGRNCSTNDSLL
Chain of 5-hydroxytryptamine receptor 2A (Homo sapiens) (P28223 whole entry, looked up): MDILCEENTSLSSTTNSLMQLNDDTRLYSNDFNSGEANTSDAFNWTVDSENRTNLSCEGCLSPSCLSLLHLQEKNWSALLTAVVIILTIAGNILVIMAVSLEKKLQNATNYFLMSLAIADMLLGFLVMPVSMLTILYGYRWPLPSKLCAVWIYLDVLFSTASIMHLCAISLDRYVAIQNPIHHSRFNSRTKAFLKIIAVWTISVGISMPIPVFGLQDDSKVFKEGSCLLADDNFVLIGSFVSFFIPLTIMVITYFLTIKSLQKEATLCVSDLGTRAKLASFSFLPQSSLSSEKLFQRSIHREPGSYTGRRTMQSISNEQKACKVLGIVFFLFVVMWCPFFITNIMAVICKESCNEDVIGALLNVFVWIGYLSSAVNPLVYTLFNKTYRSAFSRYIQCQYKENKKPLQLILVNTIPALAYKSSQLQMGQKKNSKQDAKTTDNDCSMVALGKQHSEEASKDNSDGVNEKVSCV
Chain of KiSS-1 receptor (Homo sapiens) (Q969F8 whole entry, looked up): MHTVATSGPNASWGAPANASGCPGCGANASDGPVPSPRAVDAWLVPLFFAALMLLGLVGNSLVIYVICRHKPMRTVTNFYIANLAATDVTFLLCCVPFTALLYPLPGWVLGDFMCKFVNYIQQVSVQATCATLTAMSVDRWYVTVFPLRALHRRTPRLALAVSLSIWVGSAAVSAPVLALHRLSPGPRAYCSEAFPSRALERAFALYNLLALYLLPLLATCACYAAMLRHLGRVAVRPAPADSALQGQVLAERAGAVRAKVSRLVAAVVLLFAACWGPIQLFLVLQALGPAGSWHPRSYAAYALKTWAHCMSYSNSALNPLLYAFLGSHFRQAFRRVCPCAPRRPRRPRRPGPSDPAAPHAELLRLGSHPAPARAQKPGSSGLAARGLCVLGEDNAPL
Chain of D(2) dopamine receptor (Homo sapiens) (P14416 whole entry, looked up): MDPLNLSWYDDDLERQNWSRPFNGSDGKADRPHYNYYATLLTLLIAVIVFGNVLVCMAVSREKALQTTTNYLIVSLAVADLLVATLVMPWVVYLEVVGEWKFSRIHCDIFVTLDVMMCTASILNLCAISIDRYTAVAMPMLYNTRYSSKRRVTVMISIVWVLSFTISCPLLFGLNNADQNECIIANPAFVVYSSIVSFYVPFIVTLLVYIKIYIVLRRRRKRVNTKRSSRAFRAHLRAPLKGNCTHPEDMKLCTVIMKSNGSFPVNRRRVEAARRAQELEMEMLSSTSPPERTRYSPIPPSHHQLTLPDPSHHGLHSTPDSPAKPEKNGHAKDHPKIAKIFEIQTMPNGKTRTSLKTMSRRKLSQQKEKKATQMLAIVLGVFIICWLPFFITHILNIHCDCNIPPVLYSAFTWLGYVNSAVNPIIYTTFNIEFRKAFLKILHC
Chain of Gonadotropin-releasing hormone receptor (Homo sapiens) (P30968 whole entry, looked up): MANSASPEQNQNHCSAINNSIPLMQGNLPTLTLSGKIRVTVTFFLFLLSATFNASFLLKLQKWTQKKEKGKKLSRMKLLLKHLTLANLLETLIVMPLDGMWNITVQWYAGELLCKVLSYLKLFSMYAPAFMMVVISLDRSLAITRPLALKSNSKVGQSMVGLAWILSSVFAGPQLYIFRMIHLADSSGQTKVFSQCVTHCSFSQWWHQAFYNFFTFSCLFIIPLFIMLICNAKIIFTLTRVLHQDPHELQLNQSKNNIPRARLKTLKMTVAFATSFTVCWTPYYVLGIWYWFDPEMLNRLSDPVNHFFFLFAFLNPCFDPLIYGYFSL

N#Cc1ccc(Cl)cc1
inactive: Potency [1] | Potency [2] | Potency [3] | Potency [4] | Potency [5] | Potency [6] | Potency [7] | Potency [8] | Potency [9] | Potency [10] | Potency [11] | Potency [12] | Potency [13] | Potency [14] | Potency [15] | Potency [16] | Potency [17] | Potency [18] | Potency [19]

N#Cc1ccccn1
inactive: Potency [1] | Potency [3] | Potency [4] | Potency [5] | Potency [6] | Potency [7] | Potency [8] | Potency [9] | Potency [10] | Potency [11] | Potency [12] | Potency [13] | Potency [14] | Potency [15] | Potency [16] | Potency [17] | Potency [18] | Potency [19] | Potency [20]
63.7 µM (active) and inactive: Potency [2]

Brc1c(Br)c(Br)c(Oc2c(Br)c(Br)c(Br)c(Br)c2Br)c(Br)c1Br
inactive: activity change, negative = cytotoxicity [1] -0.108% [at 19 µM] | activity, positive = activation [2] -3.66% [at 19 µM] | activity change [3] -0.419% [at 11.8 µM, stronger effect = higher value] | activation [4] -2.44% [at 15.8 µM] | activation [5] 1.15% [at 11.8 µM] | activation [6] -0.0858% [at 13.5 µM] | activation [7] 0.633% [at 13.6 µM] | activity change, negative = cytotoxicity [8] 1.7% [at 13.5 µM] | activity change, negative = cytotoxicity [9] 4.17% [at 13.5 µM] | activity change, negative = cytotoxicity [10] 13.8% [at 13.5 µM] | activation [11] 0.0757% [at 13.5 µM] | activity, negative = inhibition [12] 9.26% [at 12.7 µM] | activation [13] 1.53% [at 15.9 µM] | activity, negative = inhibition [14] -22.2% [at 12.6 µM] | activation [15] -0.663% [at 15.8 µM] | activation [16] 0.588% [at 19 µM] | activity change, negative = inhibition [17] -8.08% [at 18.9 µM] | activity change, negative = inhibition [18] 1.07% [at 19 µM] | activation [19] 4.7% [at 19 µM] | activity change, negative = inhibition [20] 0.371% [at 18.9 µM]

CCCOC(=O)c1ccccc1C(=O)OCCC
inactive: Potency [1] | Potency [2] | Potency [3] | Potency [4] | Potency [5] | Potency [6] | Potency [7] | Potency [8] | Potency [9] | Potency [10] | Potency [11] | Potency [12] | Potency [13] | Potency [14] | Potency [15] | Potency [16] | Potency [17] | Potency [18] | Potency [19] | Potency [20]

CS(=O)(=O)NC(=O)c1cc(Oc2ccc(C(F)(F)F)cc2Cl)ccc1[N+](=O)[O-]
inactive: Potency [1] | Potency [2] | Potency [3] | Potency [4] | Potency [5] | Potency [6] | Potency [7] | Potency [8] | Potency [9] | Potency [10] | Potency [11] | Potency [12] | Potency [13] | Potency [14] | Potency [15] | Potency [16] | Potency [17] | Potency [18] | Potency [19] | Potency [20]

O=[N+]([O-])c1ccc([As](=O)(O)O)cc1
inactive: Potency [1] | Potency [2] | Potency [3] | Potency [4] | Potency [5] | Potency [6] | Potency [7] | Potency [8] | Potency [9] | Potency [10] | Potency [11] | Potency [12] | Potency [13] | Potency [14] | Potency [15] | Potency [16] | Potency [17] | Potency [18] | Potency [20]

CCN(CC)CCN1C(=O)CN=C(c2ccccc2F)c2cc(Cl)ccc21
inactive: Potency [1] | Potency [2] | Potency [3] | Potency [4] | Potency [5] | Potency [6] | Potency [7] | Potency [8] | Potency [9] | Potency [10] | Potency [11] | Potency [12] | Potency [13] | Potency [14] | Potency [15] | Potency [16] | Potency [17] | Potency [18] | Potency [19] | Potency [20]
